Compound activity as filed in PubChem BioAssay.
12-LOX inh – Primary qHTS assay for inhibitors of human arachidonate 12S-lipoxygenase (ALOX12): Round 2. Polyunsaturated fatty acid lipoxygenase ALOX12 (Homo sapiens), P18054. purified 12hLO, xylenol orange hydroperoxide absorbance. Potency, µM (titrated, usually from 108 µM), without a hit: at the highest dose activity change, negative = inhibition, most hits filed as inhibitors. actives 1.1% (n = 580,000); note: % is set by controls: 0 for no effect and ±100 for the full control effect
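Purified human 12hLO at 150 nM in 25 mM Hepes, 0.01% Triton X-100, pH 7.0, preincubated 15 min at room temperature with compound. Reaction started with 40 uM arachidonic acid, 30 min at room temperature. Hydroperoxide measured by Fe-xylenol orange, 573/405 nm absorbance ratio.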
BAZ2B inh – qHTS Assay for Inhibitors of BAZ2B | Bromodomain adjacent to zinc finger domain protein 2B (Homo sapiens), Q9UIF8 | AlphaScreen BAZ2B-H3K14Ac peptide displacement | Potency, µM (series often up to 114 µM), inactives show at the top dose activity change, negative = inhibition, most hits filed as inhibitors | actives 4.4% (n = 360,000); note: % is set by controls: 0 for no effect and ±100 for the full control effect; nearly all actives have a fitted effect of over 60% in size
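AlphaScreen displacement: compounds (up to 110uM) incubated 30 min at room temperature with a preformed 50 nM BAZ2B/50 nM biotinylated H3K14Ac peptide complex in PBS pH 7.4 with Tween-20. Donor and acceptor beads at 10 ug/mL final added, 20 min light-protected before reading.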
G9a block – qHTS Assay for Inhibitors of Histone Lysine Methyltransferase G9a. Histone-lysine N-methyltransferase EHMT2 (Homo sapiens), Q96KQ7. G9a H3K9 monomethylation, AlphaScreen, 2 h. Potency, µM (doses to about 102 µM), inactives show top-dose activity, negative = inhibition, most hits filed as inhibitors. actives 8.8% (n = 350,000). AID 504332, 2011; note: % is set by controls: 0 for no effect and ±100 for the full control effect; nearly all actives have a fitted effect of over 75% in size
Target sequence (Q96KQ7 913-1193 limits assumed): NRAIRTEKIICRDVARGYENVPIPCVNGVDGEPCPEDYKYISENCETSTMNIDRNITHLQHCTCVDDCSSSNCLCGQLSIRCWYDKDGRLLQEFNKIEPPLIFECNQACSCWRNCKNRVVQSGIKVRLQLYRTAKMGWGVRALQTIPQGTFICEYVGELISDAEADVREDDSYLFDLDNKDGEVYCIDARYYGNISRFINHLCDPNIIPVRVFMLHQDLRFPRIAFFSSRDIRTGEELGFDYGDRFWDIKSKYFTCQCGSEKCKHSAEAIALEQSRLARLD
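Using a bead-based AlphaScreen, monomethylated H3K9 product from 2 h room-temperature reactions (G9a 20 nM, peptide 500 nM, SAM 20 uM) was detected with 0.5 ug/mL rabbit anti-H3K9me1 antibody.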
JMJD2A Tudor inh – qHTS Assay for Inhibitors of JMJD2A-Tudor Domain; AlphaScreen JMJD2A-Tudor / H3K4me3 peptide binding; Potency, µM (series often up to 114 µM), for inactives: top-dose activity change, negative = inhibition, actives largely listed as inhibitors; actives 4.4% (n = 390,000); AID 504339, 2011; note: % is set by controls: 0 for no effect and ±100 for the full control effect; nearly all actives have a fitted effect of over 50% in size
Sfp PPTase inh – qHTS Assay for Inhibitors of Bacillus subtilis Sfp phosphopantetheinyl transferase (PPTase). Potency, µM, inactives show largest response in the series, negative = inhibition, hits mostly inhibitors. 4'-phosphopantetheinyl transferase ffp (Bacillus subtilis), Q9F4F7. Biochemical Sfp PPTase activity, qHTS. actives 3.5% (n = 310,000);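 note: the enzyme is Sfp with the accession as filed and its product quenches rhodamine fluorescence; 0% = enzyme reaction without inhibitor and -100% = no enzyme wells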
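Buffer: 50 mM Hepes-Na pH 7.6, 10 mM MgCl2, 0.01% Nonidet P-40, 0.01% BSA. Enzyme 15 nM, pre-exposed to compound 15 min; substrates then added and fluorescence change tracked over 30 min.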
HP1b binding inh – HTS for Inhibitors of HP1-beta Chromodomain Interactions with Methylated Histone Tails; AlphaScreen HP1-beta / biotin-H3K9me3 peptide binding; Potency, µM (top dose mostly 114 µM), for inactives: at the top dose activity change, negative = inhibition, most hits filed as inhibitors; actives 0.56% (n = 390,000); AID 540317, 2011; note: nearly all actives have a fitted effect of over 70% in size
Target sequence (P83916 whole entry, looked up): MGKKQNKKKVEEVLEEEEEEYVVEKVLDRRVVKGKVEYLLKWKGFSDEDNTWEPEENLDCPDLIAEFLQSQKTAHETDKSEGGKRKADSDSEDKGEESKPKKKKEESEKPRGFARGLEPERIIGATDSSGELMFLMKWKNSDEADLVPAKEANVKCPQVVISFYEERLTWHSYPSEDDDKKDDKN
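AlphaScreen: HP1-beta (50 nM) preformed 30 min with biotin-H3(1-18)K9me3 peptide (50 nM) in PBS pH 7.4, 0.01% Tween-20. Compound added for 30 min at RT, then streptavidin donor/nickel chelate acceptor beads (10 ug/mL) for 30 min.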
An asterisk follows results filed as active; ? = inconclusive; . = no result given; [ ] = dose if it differs, or a comment. Shown are actives, neighbours in structure and some others; about 8.7% of the full set was active somewhere. Calls come from the whole dose curve; as a rule, active = well fitted curve in the direction sought with a large enough effect; inconclusive = small, poorly fitted or top-dose-only effect, or another doubt; inactive = no such curve, though single readings can be large; an effect the other way counts as inactive or inconclusive. Potency is the fitted concentration of half-maximal effect.

SMILES | 12-LOX inh | BAZ2B inh | G9a block | JMJD2A Tudor inh | Sfp PPTase inh | HP1b binding inh
Cc1ccc(CN2CCc3ncc(C(=O)NCc4ccccc4)n3CC2)o1 | 29%[176 µM] | . | . | . | . | .
CC(=O)N/C(=C\c1ccccc1)C(=O)OCC(=O)N1CCCCCC1 | -24% | 1% | -38% | -7% | 18% | 18%
COC(=O)C(C)OC(=O)/C=C/c1ccc2ccccc2n1 (stereo not drawn) | -1% | . | . | . | . | .
COc1ccc(CN2Cc3[nH]nc(-c4ccc(N5CCN(C)CC5)cc4)c3CC2=O)cc1 | -7%[176 µM] | . | . | . | . | .
C=CCC1CCCCC12NC(=O)N(c1ccccc1)N2 (stereo not drawn) | -9% | -1% | . | -10% | -7% | 18%
N#Cc1c(NC(=O)C2CC(c3ccccc3O)=NO2)sc2c1CCC2 (stereo not drawn) | ? | -6% | 8.9µM* | -18% | 25µM* | -19%
COc1ccccc1C1Nc2cccc3cccc(c23)N1 | ? | 50µM* | ? | 50µM* | 56µM* | ?
[O-][N+]1=c2ccc(Nc3ccccc3)cc2=NC12CCCCC2 | 0% | 20µM* | . | 40µM* | -21% | ?
COc1cc2c(=O)n(Cc3ccco3)c(=O)n(CC(=O)c3cccc(Br)c3)c2cc1OC | . | 0%[57.1 µM] | 39%[0.501 µM] | 11% | 79µM* | 29%
CN(C(=S)Nc1ccccc1)c1ccccc1 | -19% | -20% | -10% | 21% | 9% | 2%
COc1ncccc1-c1cc(C(=O)N2CCOCC2)c2c(c1)ncn2C | 13%[176 µM] | . | . | . | . | .
CCOc1ccc(Nc2ccc(N)c(S(=O)(=O)O)c2)cc1 | ? | . | . | 56µM* | . | 50µM*
COc1cc(NC(=S)N[C@H]2CO[C@H]3[C@@H]2OC[C@H]3OC(=O)Nc2ccccc2)cc(OC)c1 | -16% | . | . | . | . | .
O=C(c1cccs1)c1coc2ccc(O)c(CN(CCO)CCO)c12 | -35% | -2% | 40µM* | -13% | -4% | 11%
CCOC(=O)c1c(C)[nH]c(C(=O)CSc2nncn2C)c1C | -5% | . | . | . | . | .
CCCCCc1cc(=O)[nH]c(=S)[nH]1 | ? | -14% | ? | 8% | -5% | 51%
CC(=O)Nc1ccc(NC(=O)CCCCCN2C(=O)c3ccccc3C2=O)cc1 | -59% | -3% | -2%[59 µM] | -3% | 10% | 26%
c1ccc(C2=NNC(=NC3CC3)SC2)cc1 | ? | 9% | ? | -21% | 45µM* | 7%
CCC(C)(C)C(=O)N1CCC2(CC1)N(C)C(=O)CS2(=O)=O | 48% | . | . | . | . | .
O=C1CN(c2nc(-c3ccccc3)c3cc(Cl)ccc3n2)c2ccccc2N1 | ? | -3% | 50µM* | -4% | 13% | 18%
O=[N+]([O-])c1ccccc1NC1CCN(Cc2ccccc2)CC1 | ? | 40µM* | . | ? | 19% | ?
CN(C)S(=O)(=O)c1cc(NC(=O)CNCCN2CCOCC2)ccc1Cl | -20% | 50µM* | 10µM* | 28µM* | ? | 26%
O=C(CCc1ccccc1)Nc1cccnc1 | 0% | -8% | 18% | -10% | 3% | 31%
O=C(/C=C/c1cccnc1)c1ccc(F)c(F)c1 | -5% | -16% | 40µM* | -4% | 63µM* | 24%
COc1ccc(OC)c(NC(=S)N(CCc2c(C)[nH]c3ccccc23)Cc2cccs2)c1 | -18% | ? | 56µM* | ? | 14% | 8%
SMILES | 12-LOX inh | BAZ2B inh | G9a block | JMJD2A Tudor inh | Sfp PPTase inh | HP1b binding inh
C/C(=C\C[Si](C)(C)C)CCC=O | . | . | . | . | 63µM* | .
Cc1cccc(C(=O)NCCCc2ccccc2)n1 | 4% | . | . | . | . | .
O=C1/C(=C\c2cccnc2)Sc2ccccc21 | -16% | -30% | 20%[59 µM] | 79µM* | 5% | -8%
CCOc1ccc(-c2nc(CSCC(=O)NC3CCCc4ccccc43)c(C)o2)cc1 (stereo not drawn) | -7% | ? | ? | -27% | 22µM* | 26%
Cc1cc(C)c(C)c(OCCN2CC(C)OC(C)C2)c1 (stereo not drawn) | ? | 32µM* | 1.8µM* | 5.6µM* | 45µM* | ?
Cc1cccc(C2c3[nH]c4ccccc4c3CCN2C(=O)c2ocnc2C)n1 (stereo not drawn) | 0% | 79µM* | 32µM* | -32% | -12% | 6%
Cc1ccc(-c2c(C(=O)N/N=C/c3ccc(C)o3)nnn2-c2nonc2N)cc1 | -24% | -25% | . | 5% | 50µM* | 26%
CO/N=C(\C(=O)N[C@@H]1C(=O)N2C(C(=O)O)=C(COC(C)=O)CS[C@@H]12)c1csc(N)n1 | . | . | -39%[12.7 µM] | . | ? | .
CC(=O)Nc1ccccc1OCC(=O)NC(C)C(C)C (stereo not drawn) | 33% | . | . | . | . | .
O=S(=O)(c1ccc(Cl)c(NC(=S)Nc2cccc(O)c2)c1)N1CCOCC1 | ? | -7% | ? | -13% | ? | 9%
Cc1oc(-c2cc(F)ccc2F)nc1CN1CCN(c2ncnc3ccccc23)CC1 | 8% | 36% | . | -22% | 40µM* | 16%
CCOC(=O)C1=C(C)N(CC(C)C)C(=O)/C1=C\c1ccc(OCC(=O)Nc2ccccc2)cc1 | 15% | -37%[57.1 µM] | 50µM* | -36%[57.1 µM] | 8% | -5%
Clc1cccc(OCCN2CCN(CCOc3cccc(Cl)c3)CC2)c1 | ? | ? | ? | ? | -7% | -6%
O/C=c1\ccc2cccc3nc(C(F)(F)F)nc1c23 | 0% | ? | -48%[2.33 µM] | 89µM* | -24% | -8%
Cc1ccc(S(=O)(=O)N2CCCCC2C(=O)N2CCN(Cc3ccccc3)CC2)cc1 (stereo not drawn) | -32% | ? | 11µM* | -29% | -3% | 32%
Cc1cc(C[C@@H]2COC[C@@H]2NC(=O)c2csc(Cc3ccccc3)n2)on1 | 55% | . | . | . | . | .
COc1ccccc1NC(=O)N1CCN(Cc2ccc3c(c2)OCO3)CC1 | -13% | 50µM* | . | 4µM* | ? | ?
O=C1CCCC/C1=N\Nc1ccc(OCc2ccccc2)cc1 | ? | -23% | 40µM* | -29% | -1% | -6%
O=C(CN1C(=O)C(c2ccccc2)=NC12CCCC2)NC1CCCCC1 | -1% | . | . | . | . | .
CCN1C(=O)/C(=C/c2c(C)nn(C)c2C)SC1=S | 10µM* | -16% | ? | ? | ? | 7%
